PubChem BioAssay (Tox21)
Inconclusive results are not listed. Where a call stands in place of a potency, no number is given. Activity calls are given as the source filed them. The call rests on the fitted dose curve; in most records, active means well fitted cell-killing curve with a large enough effect in the repeat runs; inconclusive means weak or mixed curves; inactive means no such curve, though single readings can be large or run the other way.

Assay: qHTS assay for identifying genotoxic compounds that show differential cytotoxicity against isogenic chicken DT40 cell lines with known DNA damage response pathways - Rad54/Ku70 mutant cell line (AID 743015); further: nearly all actives have a fitted effect of over 60% in size
Settings: DT40 Rad54/Ku70 mutant viability, CellTiter-Glo, 40 h; series mostly up to 66.8 µM
Description: National Center for Advancing Translational Sciences [NCATS]
NIH Chemical Genomics Center [NCGC]
U.S. Environmental Protection Agency [EPA]
National Institutes of Environmental Health Sciences [NIEHS]
National Toxicology Program [NTP]
U.S. Food and Drug Administration [FDA]
DNA repair pathways play a critical role in cellular homeostasis by repairing DNA damage induced by endogenous processes and xenobiotics. Isogenic chicken DT40 cell lines deficient in different DNA repair pathways can be used to identify genotoxic compounds and aid in characterizing the nature of the DNA damage induced. Two DNA repair-deficient cell lines with disrupted genes, Rad54/Ku70 or Rev3, were used to screen the Tox21 10K compound library. Possible genotoxicity was based on the presence of a significant increase in cytotoxicity in one or more of the DNA repair-deficient cell lines compared to that observed in the parental DNA repair-proficient cell line. CellTiter Glo viability assay (Promega, Madison, WI) was used to measure cell viability in these cells after compound treatment. This assay includes the data from the Rad54/Ku70 mutant cell line.
Tox21 Assay Protocol Summary:
300 DT40 mutant cells in 5 uL/well were dispensed into white, solid-bottom 1536-well plates using a Multidrop Combi (ThermoFisher Scientific, Waltham, MA) dispenser. After the assay plates were incubated at 37 C/5% CO2 for approximately 0.5 hour, 23 nL of compounds dissolved in DMSO, positive controls or DMSO only was transferred into the assay plate by a pintool work station (Kalypsys, San Diego, CA). The assay plates were incubated at 37 C/5% CO2 for 40 hours. After 5 uL per well of CellTiter-Glo reagent was added into each well of the assay plates, the plates were incubated for 30 min at room temperature and the luminescence intensity of the plates was measured using a ViewLux (PerkinElmer, Shelton, CT) plate reader.
Potency means the concentration at half of the fitted maximal effect.

SMILES	Potency	activity change, negative = cytotoxicity
O=CN1CCOCC1	inactive	
CCS(=O)(=O)CCn1c([N+](=O)[O-])cnc1C	inactive	
O=C1c2ccccc2-c2ccccc21	inactive	
CC(C)(CO)[C@@H](O)C(=O)NCCCO	inactive	
CCC1COC(=O)O1 (stereo not given)	inactive	
Nc1ccnc(=O)[nH]1	inactive	
O=C(/C=C/c1ccccc1)NCCO	inactive	
NS(=O)(=O)c1ccccc1OC(F)(F)F	inactive	
CCOC(=O)C(C)(C)C	inactive	
CCCC(C)CC (stereo not given)	inactive	
CCCCCC(=O)OCC	inactive	
CC1CCC(C(C)(C)S)C(=O)C1 (stereo not given)	inactive	
Cc1nc2ccccc2c(=O)o1	inactive	
CC1=NN(c2ccc(S(=O)(=O)O)cc2)C(=O)C1N=Nc1ccccc1 (stereo not given)	inactive	
C=C[C@@H](C)CCC=C(C)C	inactive	
F[Si-2](F)(F)(F)(F)F	inactive	
CC(=O)c1ccc(OCC(=O)N2CCCCC2)cc1	inactive	
O=C(O)c1c(Cl)ccc(Cl)c1Cl	inactive	
C=CCCCCCCCCCCC		-12.6% [at 8.55 µM] (inactive)
COc1ccc(NS(=O)(=O)c2ccc(N)cc2)nn1	inactive	

SMILES	Potency	activity change, negative = cytotoxicity
CCCCOC(=O)C(=O)OCCCC	inactive	
CCc1nccnc1C	inactive	
O=C(O)CCNC(=O)c1ccccc1	inactive	
COCCOCCOCCOC	inactive	
O=C(Nc1cccc(C2=NCCN2)c1)Nc1cccc(C2=NCCN2)c1	18.8 µM (active)	
COc1ccc(/C=N/NC(=O)c2ccncc2)cc1OC	inactive	
CCOC(=O)CC(CC(=O)OCC)(OC(C)=O)C(=O)OCC	inactive	
C=C[Si](C)(C)O[Si](C)(C)C=C	inactive	
c1ccc(CNc2ncnc3nc[nH]c23)cc1	48.6 µM (active)	
O=C1OC(=O)c2cc(Oc3ccc4c(c3)C(=O)OC4=O)ccc21	inactive	
CCC(CO)CO	inactive	
CC(C)(c1ccc(Oc2ccc3c(c2)C(=O)OC3=O)cc1)c1ccc(Oc2ccc3c(c2)C(=O)OC3=O)cc1	inactive	
NS(=O)(=O)c1ccc(Cl)c(S(N)(=O)=O)c1	inactive	
NC(Cc1c[nH]c2ccccc12)C(=O)O (stereo not given)	inactive	
OCCCCCCCl	inactive	
C[C@H]1O[C@H](O[C@H]2[C@H](O)[C@@H](O)[C@@H](O[C@H]3[C@H](O)[C@@H](O)[C@H](O)O[C@@H]3CO)O[C@@H]2CO)[C@H](O)[C@@H](O)[C@@H]1N[C@H]1C=C(CO)[C@@H](O)[C@H](O)[C@H]1O	inactive	
CC(=O)N(CC(O)CO)c1c(I)c(C(=O)NCC(O)CO)c(I)c(C(=O)NCC(O)CO)c1I (stereo not given)	inactive	
CC(=O)c1ccc2c(c1)CCCC2	inactive	
NC(=O)NC(=O)Cc1ccccc1	inactive	
CCCCOC(=O)C(C)OC(=O)CCC (stereo not given)	inactive	
